VLA-4 inh – inhibition in a human VLA-4 binding assay; P13612; VLA-4 expressing cells, ligand binding flow cytometry; inhibition, % (about 7 µM as worked out from the volumes in the protocol); actives 0.2% (n = 330,000); AID 2557; in the data active = inhibition above about 50%
SUMO Mot1 rescue – inhibitors of SUMOylation pathway: yeast Mot1-301 growth rescue; S. cerevisiae Mot1-301 growth rescue, ATP luminescence, 38.5C; percent above DMSO median, 100 means doubled; growth rescue, % at 18.8 µM; actives 1% (n = 320,000); AID 2716;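 active = every valid replicate shows activation above 250% relative to neutral control wells; inactive = the rest, any valid replicate at or below 250%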;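 note: OY570 slx delta 5 strain wells were the positive control but not used for scaling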
ALR H2O2 inh – inhibitors of human sulfhydryl oxidase ALR; P55789; purified ALR, DTT oxidation, H2O2 HRP-luminol luminescence; inhibition, % (test concentration not listed); actives 3.8% (n = 290,000);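 active = mean replicate inhibition above about 79%, with every replicate also reaching it, limit read from the data; inconclusive = only one of the two criteria met; inactive = mean below limit and not every replicate reaching it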
Target sequence (P55789 whole entry, looked up): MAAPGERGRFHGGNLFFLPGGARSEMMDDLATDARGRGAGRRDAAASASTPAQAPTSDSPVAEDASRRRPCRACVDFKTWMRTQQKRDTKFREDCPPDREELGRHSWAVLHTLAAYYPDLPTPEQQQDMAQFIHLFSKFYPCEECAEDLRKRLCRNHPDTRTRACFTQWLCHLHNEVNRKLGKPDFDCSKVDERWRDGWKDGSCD
AHR activator – human AHR activation; activation, % at 5 µM; AHR-responsive luciferase reporter cells, luminescence; actives 2.5% (n = 320,000); in the data active = activation above about 47%;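 note: 0% = vehicle wells and 100% = reference agonist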
Efflux pump inh – inhibitors of Candida antifungal efflux pumps expressed in yeast | AID 485275 | S. cerevisiae Candida pump triplex, Nile Red efflux | actives 0.44% (n = 330,000) | inhibition, % at 10 µM;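 active = plate passing quality check with inhibition over a set limit, or well fluorescence over plate mean plus 4 SD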;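 note: Nile Red retained in pooled yeast measured as flow cytometry median fluorescence; 0% = buffer negative control and 100% = Enniatin B positive control; higher means more Nile Red kept so more efflux inhibition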
Bfl-1 A1 inh – inhibitors of the anti-apoptotic protein A1, read as caspase activation | AID 2462 | caspase activation, % (concentration not given with the values) | actives 0.066% (n = 330,000) | MEF A1-2A-BIM cells, Caspase-Glo 3/7 luminescence, 3 h; percent of clofoctol response, vehicle zero;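 active = over half of replicate activation scores above 10%, or exactly half above 10 with the replicate mean above 10; inconclusive = replicate mean below 10 yet half the replicates above 10; inactive = over half of replicates below 10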
Active calls of the source: *; ? = inconclusive; . = not tested or not shown. Sampled rows, rich in hits. Any-hit rate of the full collection: about 7.2%.

SMILES | VLA-4 inh | SUMO Mot1 rescue | ALR H2O2 inh | AHR activator | Efflux pump inh | Bfl-1 A1 inh
COc1cc(/C=N/NC(=O)C(Cc2c[nH]c3ccccc23)NC(=O)OCC(C)C)cc([N+](=O)[O-])c1O (stereo not drawn) | 0.0 | -14.2 | 12.4 | 3.5 | 0.5 | 0.9
Cc1ccc(C#N)c(SCc2cccc(Br)c2)n1 | -3.8 | 19.2 | -2.4 | -1.5 | -0.1 | 0.0
Cn1c(=O)[nH]c(=O)c2c1nc(N1CCCCCC1)n2CCCSc1nnnn1-c1ccccc1 | 8.8 | -4.1 | 0.7 | -1.1 | 0.1 | -1.1
CC(=O)Nc1ccc(S(=O)(=O)Nc2cccc(C(=O)Nc3ccccc3C(=O)O)c2)cc1 | -7.6 | 2.1 | 3.5 | -0.4 | 0.1 | -0.5
COc1cccc(OCCCn2cc(/C=C3/C(=N)N4C=C(C)SC4=NC3=O)c3ccccc32)c1 | -60.0 | -2.3 | -12.0 | 50.7* | 0.1 | -0.5
CN1/C(=C/C=C(C#N)C#N)C=Cc2ccccc21 | -3.2 | -9.0 | 3.1 | 0.8 | 0.2 | 1.7
Cc1ccc(-n2ccnc(SCC(=O)NC3CCCC3)c2=O)cc1Cl | -4.3 | -4.8 | . | 0.9 | 0.0 | 0.9
CN(C)c1ccc(C(CC(=O)c2ccccc2)C2CCCCC2=O)cc1 (stereo not drawn) | 8.7 | 6.1 | 98.1* | 5.5 | 0.0 | -0.3
O=C(c1ccccc1)c1cc2ccc(O)cc2oc1=O | -4.4 | -69.7 | 10.9 | -1.9 | 0.0 | -7.2
NNc1nc2c(Cl)ccc(Cl)c2s1 | 3.2 | 204.4 | -5.3 | 55.7* | -1.7 | 0.3
Cc1ccc(CNC(=O)CS(=O)Cc2nc(-c3ccccc3F)oc2C)cc1 (stereo not drawn) | 14.8 | 2.9 | 95.6* | 3.2 | 0.1 | -0.9
COc1ccc(N2CCN(C(=O)CCCn3c(=O)[nH]c4ccsc4c3=O)CC2)cc1 | -11.8 | 0.9 | 65.3 | 1.4 | -0.2 | 0.5
C/C(=N/N=C1/NC(=O)CC(C(=O)Nc2ccccc2)S1)c1cccs1 (stereo not drawn) | 3.6 | 13.8 | 52.1 | 31.2 | 0.0 | 0.8
CCOC(=O)C1=C(CC)OC(N)=C(C#N)C1c1ccc(NC(C)=O)cc1 (stereo not drawn) | 8.7 | 118.8 | -3.9 | 1.2 | 0.0 | 1.5
COC(=O)Nc1ccc(S(=O)(=O)Nc2ccc(O)cc2)cc1 | 36.1 | -21.0 | 88.6* | -0.9 | 0.0 | -0.1
COc1ccc(N=CC2=C(O)c3ccccc3C2=O)c(OC)c1 | 13.1 | -28.3 | . | 53.9* | 0.0 | -0.5
Cc1cc(NC(=O)C2CCC2)n(-c2ccccn2)n1 | 6.0 | -5.6 | 7.9 | -0.3 | -0.1 | 0.3
COc1ccc(C(=O)N2CCCC(Nc3ccc(C)c(C)c3)C2)cc1 (stereo not drawn) | -11.6 | 0.7 | 98.4* | 21.3 | 0.1 | 0.6
Clc1ccc(Nc2nc3cccnc3s2)cc1 | 5.2 | -1.9 | . | 52.7* | 0.1 | 0.0
Cc1ccc(-n2c(SCC(=O)NCC3CCCO3)nc3n[nH]c(C)c3c2=N)cc1Cl (stereo not drawn) | 3.7 | 1.7 | -0.4 | 58.8* | 0.1 | 1.3
CCn1c(=O)cc(SCC(=O)NCCCN2CCN(c3ccc(F)cc3)CC2)c2ccccc21 | 1.1 | -5.0 | 96.0* | 3.9 | -0.3 | 0.3
Cc1ccc(OCCC(=O)OC(C)C(=O)Nc2ccc(Cl)cn2)cc1 (stereo not drawn) | -3.5 | 350.6 | 14.3 | 0.7 | -0.1 | -0.6
COc1ccc(-n2c(SCC(=O)NCC3CCCO3)nc3c([nH]c4ccccc43)c2=O)cc1OC (stereo not drawn) | 4.7 | 28.1 | -4.6 | 8.7 | -0.1 | 0.7
Cc1ccc(NC(=O)c2cc(C)nc3ccccc23)cc1 | -2.9 | -2.4 | -16.6 | 67.5* | -0.1 | 0.5
CN(C)C(=S)Nc1ccc(Cc2ccncc2)cc1 | 4.3 | 7.9 | -11.6 | -1.3 | 0.3 | 0.6
SMILES | VLA-4 inh | SUMO Mot1 rescue | ALR H2O2 inh | AHR activator | Efflux pump inh | Bfl-1 A1 inh
Nc1ccccc1-c1nc2ccccc2[nH]1 | -4.4 | 169.2 | 12.2 | 55.1* | 0.2 | -2.9
O=C(Nc1ccc(F)cc1)c1cccc(C(=O)Nc2ccc(F)cc2)c1 | 29.5 | 8.1 | -17.2 | 51.4* | -0.1 | -0.1
c1cncc(CNc2ncnc3ccc(-c4ccc5c(c4)OCO5)cc23)c1 | -7.8 | -12.9 | 2.5 | 53.1* | -0.5 | -0.8
COc1ccc(N2CCN(C(C)C(=O)N(C)Cc3ccccc3)CC2)cc1 (stereo not drawn) | 2.0 | -22.0 | 95.7* | 2.2 | 0.2 | 0.4
COc1ccc(C(=O)Nc2cc3c(cc2OC)CCCC3)cc1Br | 0.0 | 3.4 | -1.5 | 22.4 | -0.1 | 0.6
CCOc1cccc2sc(NC(=O)CCS(=O)(=O)c3ccccc3)nc12 | 3.6 | -8.0 | -8.3 | 57.1* | -0.3 | 1.5
CC(C)(C)c1ccc(OCCC(=O)NCCc2ccc(S(N)(=O)=O)cc2)cc1 | 1.4 | -3.6 | -17.7 | . | 0.3 | -0.7
COc1ccc(-c2nc(SC(C)C(=O)Nc3ccc(NC(C)=O)cc3)n[nH]2)cc1 (stereo not drawn) | 4.8 | -5.7 | 98.3* | 10.7 | 0.1 | -0.1
COc1ccc2c(c1)c(C(=O)N/N=C/c1ccccc1Cl)c(C)n2C | 5.0 | 19.2 | . | 57.1* | -0.1 | 0.3
N#Cc1ccc(CSc2nnc(NC(=O)c3ccc(=O)[nH]c3)s2)cc1 | 0.3 | -8.0 | 91.8* | 0.4 | -0.1 | -0.2
Cc1ccc2nc(-c3cccc(NS(C)(=O)=O)c3)cc(-c3ccccc3)c2c1 | 6.5 | 6.2 | 0.4 | 7.0 | -0.5 | 0.5
O=C(NC(=S)NCCc1ccccc1)c1ccccc1 | -7.2 | -5.2 | -2.4 | 69.2* | 0.2 | -2.1
c1ccc(-c2cc(-c3nc4ccccc4[nH]3)c3ccccc3n2)cc1 | 2.9 | 3.0 | 2.3 | 52.0* | 0.0 | -0.6
Cc1c(O)nc(SCC(=O)Nc2nccs2)n(-c2ccccc2F)c1=O | -19.3 | -3.6 | 98.9* | . | 0.1 | -0.5
CCN(CC)S(=O)(=O)c1ccc(/C=C/C(=O)OCC(=O)NNC(=O)c2ccc(OC)cc2)cc1 | 22.4 | -9.0 | 1.2 | -0.1 | 0.1 | 0.2
Cc1nc2sc(C(c3ccc(F)cc3)N3CCN(C(=O)c4ccco4)CC3)c(O)n2n1 (stereo not drawn) | 7.7 | 4.9 | . | -1.2 | 0.0 | 0.8
Cc1ccc2cccc(NC3OC(=O)c4ccccc43)c2n1 (stereo not drawn) | -9.4 | -21.0 | -2.1 | 20.7 | 0.0 | -0.9
CCCCCCN1C=CC=C/C1=C/C=C(C#N)C#N | 15.2 | 253.7 | 86.8* | 8.1 | 0.6 | -0.3
Nc1ccc2c(c1)Oc1ccccc1C=C2 | -5.0 | 67.4 | . | 8.3 | 0.1 | -0.3
O=c1cnnc(Nc2ccc(Nc3ccccc3)cc2)[nH]1 | -11.8 | 4.7 | 100.1* | 1.0 | 0.0 | -0.6
O=C(Nc1nnc(Cc2ccccc2)s1)c1ccccc1 | 9.7 | 3.0 | 0.1 | 54.3* | -0.1 | -0.5
CCNC(=S)N(CCc1ccccc1C)Cc1cc2cc(OC)c(OC)cc2[nH]c1=O | 18.7 | -12.3 | . | 57.1* | 0.4 | -0.2
COc1cc(/C=N/NC(=O)C(Cc2c[nH]c3ccccc23)NC(=O)OCC(C)C)cc([N+](=O)[O-])c1OCc1ccccc1 (stereo not drawn) | 2.3 | -11.8 | -14.5 | 64.2* | 0.3 | -0.6
COc1ccc(CCNC(=O)C(=O)NCC2OCCN2S(=O)(=O)c2ccccc2)cc1 (stereo not drawn) | 0.0 | 0.3 | . | 0.4 | 0.0 | 0.2
